# From PubChem
# Sampled rows, rich in hits. Any-hit rate of the full collection: about 5.7%.
# KB-3-1 cytotox: kills parental KB-3-1 adenocarcinoma cells; KB-3-1 viability, CellTiter-Glo ATP luminescence, 72 h; Potency, µM (highest dose often 46.1 µM), actives largely listed as cytotoxic; 400,000 compounds, 1.4% hits; AID 1347075; note: nearly all actives have a fitted effect of over 60% in size
#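 KB-3-1 cells, DMEM (no phenol red) + 10% FBS; compound by pin transfer, 72 h, 37 °C. Readout: CellTiter-Glo luminescence after 10 min. Data normalized, curve-fitted.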
# HT1080 IDH1KD tx: toxicity to HT-1080 IDH1 knockdown cells (counter line); HT-1080 IDH1 knockdown viability, ATP luminescence, 48 h; Potency, µM (series often up to 46.1 µM), for inactives: at the top dose activity, negative = toxicity, hits mostly cytotoxic; 360,000 compounds, 2% hits;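 note: 0% = DMSO wells and -100% = cell-free medium wells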
#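 In this qHTS, HT-1080 cells depleted of IDH1 are exposed for 48 h at 37 °C to compound titrations. Toxicity is scored from CellTiter-Glo luminescence, with DMSO as full viability and medium alone as none.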
# HT1080NT lethal: kills 2HG-producing HT-1080-NT fibrosarcoma cells; HT-1080-NT fibrosarcoma viability, CellTiter-Glo ATP luminescence, 48 h; Potency, µM (series often up to 46.1 µM), for inactives: at the highest dose activity, negative = less viability, usual class: cytotoxic; 360,000 compounds, 1.6% hits;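 note: NT is the 2HG producing partner of a matched IDH1 knockdown line; 0% = DMSO-treated cells and -100% = media-only wells without cells; nearly all actives have a fitted effect of over 55% in size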
#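 HT-1080-NT; 750 cells/well; 5% FBS RPMI; 48 h compound, 37 degrees C; CellTiter-Glo luminescence; curve fitting and curve-class assignment.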
# KB-V1 cytotox: kills drug-selected multidrug resistant KB-V1 cells | KB-V1 MDR cells viability, CellTiter-Glo, 72 h | Potency, µM (doses to about 46.1 µM), most hits filed as cytotoxic | 400,000 compounds, 3.4% hits; note: nearly all actives have a fitted effect of over 60% in size
#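 KB-V1, DMEM (no phenol red) + 10% FBS; cpd pin-transferred, titration series; 72 h, 37 degrees C; CellTiter-Glo, luminescence. Data normalized, curve-fit.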
# Starred values were filed as active, the others as inactive; i = inactive; u = inconclusive; x = no result given; ! = not confirmed by another sample; [ ] = another dose, or the depositor's remark. Calls come from the whole dose curve; as a rule, active = well fitted curve in the direction sought with a large enough effect; inconclusive = small, poorly fitted or top-dose-only effect, or another doubt; inactive = no such curve, though single readings can be large; an effect the other way counts as inactive or inconclusive. Unless noted, % is set by controls: 0 for no effect and ±100 for the full control effect; potency is the fitted concentration of half-maximal effect.
SMILES,KB-3-1 cytotox,HT1080 IDH1KD tx,HT1080NT lethal,KB-V1 cytotox
COc1ccccc1N1CCN(S(=O)(=O)c2ccc(F)c(C(=O)Nc3ccc(C)c(F)c3)c2)CC1,i,x,x,i
C=CCNC(=S)N1CCN(c2ccc([N+](=O)[O-])cc2)CC1,i,-6.1%,0.4%,14.6µM*
CNc1oc(Cc2cccc3ccccc23)nc1C#N,i,-6.0%,-19.3%,i
CCCCCCn1cc(CN2CC(N3CCSCC3)CS2(=O)=O)nn1 (stereo unspecified),i,5.0%,20.3%,i
COc1ccc2nc(NC(=S)N(C)C)sc2c1,20.6µM*,-19.9%,-2.4%,3.26µM*
O=C(Nc1ccc2c(c1)OCO2)C1CCN(S(=O)(=O)c2ccc3c(c2)OCCO3)CC1,i,-8.1%,-11.0%,u
CC(C)(C)NC(=S)Nc1ccc(Br)cc1,i,0.6%,5.1%,i
C(=C\c1nc2ccccc2s1)/c1ccc2c(c1)OCO2,u,x,x,i
CCOc1ccc(/C=C/C(=O)NCCc2ccc(OC)c(OC)c2)cc1,i,3.0%,-1.4%,16.4µM*
C=C1OC(CO)(n2cnc3c(N)ncnc32)C(O)C1O (stereo unspecified),i,x,x,i
COc1ccccc1N1CCN(C2CCN(C(=O)c3ccc(F)cc3)CC2)CC1,i,8.8%,13.8%,i
COc1ccc(C(=O)N=c2sc3cc(Cl)ccc3n2C)cc1,i,x,x,u
Cn1c(C(=O)OCC(=O)NCc2ccco2)cc2sccc21,i,u,-23.2%,i
CCC(=O)N1CCc2cc(Br)cc(S(=O)(=O)N3CCN(c4ccccc4OC)CC3)c21,i,x,x,i
Cc1ccc(S(=O)(=O)NCCC(=O)NC2CCCCCC2)cc1C,i,2.1%,1.8%,18.4µM*
Cn1nc(C(F)(F)F)c(C(=O)Nc2ccc(F)cc2F)c1Sc1cccc(C(F)(F)F)c1,u,-0.2%,0.4%,13µM*
COc1cc(OC)cc(C(=O)NC(=S)NCc2ccco2)c1,i,u,17.8µM*,i
Cn1c2ccccc2c2cnn(CC(=O)Nc3ccccc3C(F)(F)F)c(=O)c21,i,x,x,u
CCN(CC)c1ccc(NC(=O)c2cc(OC)cc(OC)c2)c(C)c1,0.92µM*,4.61µM*,3.66µM*,1.16µM*
Cc1ccc(C)c(CNC(=O)c2ccc3c(c2)nc2n3CCCCC2)c1,i,x,x,i
CCC(=O)Oc1c(Sc2ccc(Cl)cc2)c(C)nn1C(C)(C)C,i,x,x,i
O=c1c2c3c(sc2ncn1-n1cccc1)CCCCC3,i,-2.6%,-6.5%,u
Cc1cc(C(=O)Nc2c(C)nc3ccccn3c2=O)ccc1[N+](=O)[O-],i,x,x,i
COc1ccccc1N(C)c1cc2c(c3c1ccn3C)C1CCC2O1 (stereo unspecified),u,u,23.1µM*,i
O=[N+]([O-])c1cccc(CP(=O)(c2ccccc2)c2ccccc2)c1,i,-7.7%,-8.4%,20.6µM*
SMILES,KB-3-1 cytotox,HT1080 IDH1KD tx,HT1080NT lethal,KB-V1 cytotox
Cc1ccc2c(c1)-c1c(ssc1=S)C(C)(C)N2C(=O)CSc1nncn1C,u,-18.6%,-7.2%,u
O=C(CCN1C(=O)c2ccccc2C1=O)N1CCN(Cc2ccccc2)CC1,i,1.4%[9.24 µM],-7.4%,i
NC(=O)N1CCC2(CC1)NC(=O)N(c1ccccc1)N2,i,6.51µM*,10.3µM*,i
COCCCn1c(SCc2cccc(C(F)(F)F)c2)nc2cc(OC)c(OC)cc2c1=N,i,7.8%,2.6%,i
CCCNC(=O)c1cn(CC)c2cc(N3CCN(C)CC3)c(F)cc2c1=O,i,8.6%,7.4%,i
Cc1ccc(S(=O)(=O)c2cnc(-c3ccccc3)[nH]c2=O)cc1,x,1.7%,21.4%,x
COc1ccc(NC(=O)C(C2CC2)n2c(=O)c(-c3cc4ccccc4[nH]3)nc3ccccc32)cc1 (stereo unspecified),i,14.6µM*,u,i
O=C(Nc1ccc(Cl)cc1C(=O)NCC1CCCO1)c1ccco1 (stereo unspecified),u,-0.6%,0.9%,8.2µM*
Cc1ccc(S(=O)(=O)CC(=O)Nc2nc(-c3ccccc3)cs2)cc1,i,-23.9%,-25.4%,18.4µM*
Cc1ccc(S[C@@H](CCN2CC[C@H](C)CCC2=O)c2ccccc2)cc1,u,-1.2%,-8.3%,11.6µM*!
CS(=O)(=O)c1ccccc1-c1nnc(NC(=O)c2ccc(S(=O)(=O)N3CCCC3)cc2)o1,i,-22.8%,-9.2%,i
O=C1[C@H](Oc2ccccc2)[C@@H](c2ccncc2)N1c1ccncc1,i,7.7%,3.1%,i
CCC(=O)OCC(=O)c1cc(C)n(-c2ccc(Br)cc2)c1C,u,-13.5%,-7.5%,14.6µM*
O=C(Cn1cnc2c(nnn2Cc2ccc(F)cc2)c1=O)N1CCN(c2ccccc2)CC1,i,5.0%,-2.1%,9.2µM*
COc1ccccc1OCC(=O)N(Cc1nc(-c2ccccc2)no1)C1CCCCC1,u,-23.6%,-25.0%,16.4µM*
Cn1ccc2c(N3c4ccccc4CCc4ccccc43)cc3c(c21)C1CCC3O1 (stereo unspecified),i,18.4µM*,u,u
CCOC(=O)CSc1nc2ccccc2c(=O)n1CCc1ccc(OC)c(OC)c1,i,x,x,i
Cc1cc2nc(C(C)(C)C)c(Cc3ccsc3)n2c(C)c1Br,i,u,29.1µM*,i
CCCn1c(SCc2nc(N)nc(N3CCCCC3)n2)nc2c1c(=O)n(C)c(=O)n2C,i,2.3%,6.5%,i
COc1ccc2c(c1)c(=O)c(S(=O)(=O)c1ccccc1)cn2CC(=O)Nc1ccc(C)c(Cl)c1,i,x,x,i
O=C(c1ccco1)N(CCC(c1ccccc1)c1ccco1)Cc1ccc(F)cc1 (stereo unspecified),i,u,u,7.31µM*
O=C(Nc1ccccc1Cl)c1ccc(=O)[nH]n1,7.31µM*,14.7%,8.6%,8.2µM*
CCC(c1nnc(SCC(=O)Nc2nnc(-c3ccccc3)o2)n1Cc1ccccc1)N(C)C (stereo unspecified),i,0.6%,-2.9%,23.1µM*
Cc1cccn2c(=O)c(/C=C(\C#N)c3nc4ccccc4n3C)c(Oc3ccc(Br)cc3)nc12,u,x,x,i
CCC(C)n1c(=N)c(C(=O)NCc2ccco2)cc2c(=O)n3cc(C)ccc3nc21 (stereo unspecified),i,x,x,u
CC(C)(C)c1ccccc1OCC(=O)Nc1ccccc1C(=O)NCc1cccnc1,i,u,u,18.4µM*
COc1ccc(C(CCNCc2ccc(N(C)C)cc2)C(C)C)cc1 (stereo unspecified),i,u,18.4µM*,16.4µM*
